# Screening results deposited in PubChem BioAssay by National Center for Advancing Translational Sciences (NCATS).
# The list is not random: actives were taken first. Their share in the collection is about 19%.
# DT40 TDP1 no CPT – qHTS for Inhibitors of human tyrosyl-DNA phosphodiesterase 1 (TDP1): qHTS in cells in absence of CPT; DT40 Tdp1-/- hTDP1 cells, no CPT, ATP luminescence, 48 h; Potency, µM (titrated, usually from 46.2 µM), for inactives: top-dose activity change, negative = growth inhibition, actives largely listed as inhibitors; hit rate 15% among 420,000; also: potency is read from the fitted curve at half-maximal effect; nearly all actives have a fitted effect of over 55% in size
#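 Readout: luminescence from CellTiter-Glo after 30 min in the dark at RT. Cells: DT40 Tdp1-/- with stable hTDP1, 400/well. Exposure: compounds alone, ≥48 hr, 37 °C.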
# DT40 TDP1 CPT – qHTS for Inhibitors of human tyrosyl-DNA phosphodiesterase 1 (TDP1): qHTS in cells in presence of CPT; Potency, µM (doses to about 46.2 µM), inactives show at the top dose activity change, negative = growth inhibition, hits mostly inhibitors; hit rate 12% among 420,000; chicken DT40 Tdp1-/-;hTDP1 cells + 20 nM CPT, ATP luminescence, 48 h; also: potency is read from the fitted curve at half-maximal effect; nearly all actives have a fitted effect of over 55% in size
#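 Chicken DT40 Tdp1-/- cells complemented with human TDP1, 400 cells/well, exposed to compounds plus 20 nM camptothecin for at least 48 h at 37 C; viability read as ATP content by CellTiter-Glo luminescence.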
# ELG1 repair inh – qHTS screen for small molecules that inhibit ELG1-dependent DNA repair in human embryonic kidney (HEK293T) cells expressing luciferase-tagged ELG1; HEK293T ELG1-luciferase reporter, luminescence, 16 h; DNA damage induced by 5-fluorouridine; Potency, µM (highest dose often 46.1 µM), for inactives: at the highest dose activity change, negative = inhibition, hits mostly inhibitors; hit rate 2.3% among 330,000; also: potency is read from the fitted curve at half-maximal effect; nearly all actives have a fitted effect of over 55% in size
#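 Quantitative HTS, concentration-response format. 2,000 cells/well co-treated with 5-fluorouridine and compound, 16 hr in 5% CO2 at 37 °C; ONE-Glo luminescence read after 30 min.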
# HT1080NT lethal – qHTS for induction of synthetic lethality in tumor cells producing 2HG: qHTS for the HT-1080-NT fibrosarcoma cell line. AID 686970, 2013. hit rate 1.6% among 360,000. HT-1080-NT fibrosarcoma viability, CellTiter-Glo ATP luminescence, 48 h. Potency, µM (series often up to 46.1 µM), inactives show at the top dose activity, negative = less viability, actives largely listed as cytotoxic;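 also: NT is the 2HG producing partner of a matched IDH1 knockdown line; potency is read from the fitted curve at half-maximal effect; 0% = DMSO-treated cells and -100% = media-only wells without cells; nearly all actives have a fitted effect of over 55% in size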
#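 A 48-hour cytotoxicity screen used HT-1080-NT cells plated 2 hours before compound delivery. ATP-based CellTiter-Glo luminescence measured viability, normalized to DMSO and no-cell controls.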
# IL1B secr inh – qHTS for Inhibitors of Inflammasome Signaling: IL-1-beta AlphaLISA Primary Screen; THP-1 LPS/ATP IL-1B secretion, AlphaLISA, 16 h; active compounds read low; activity change, % at 57.5 µM; hit rate 4.7% among 360,000; in the data active = activity change below about -50%; inconclusive = mostly about -30% to -49%
#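 THP-1 cells pretreated 1 hr with compounds (up to 57.5 uM final), then stimulated with LPS (250 ng/mL final) plus ATP (1.25 mM final); secreted IL-1B measured by AlphaLISA after 16 hr, decreased signal indicating inhibition.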
# HT1080 IDH1KD tx – qHTS for induction of synthetic lethality in tumor cells producing 2HG: qHTS for the HT-1080-IDH1KD cell line | HT-1080 IDH1 knockdown viability, ATP luminescence, 48 h | Potency, µM (titrated, usually from 46.1 µM), inactives show at the top dose activity, negative = toxicity, actives largely listed as cytotoxic | hit rate 2% among 360,000 | AID 686971, 2013;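 also: potency is read from the fitted curve at half-maximal effect; 0% = DMSO wells and -100% = cell-free medium wells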
#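 HT-1080-IDH1KD cells (IDH1 knocked down), 750/well in RPMI with 5% FBS, treated with compound 48 h at 37 degrees C. Viability by CellTiter-Glo luminescence, normalised to DMSO and no-cell wells; concentration-response curves classed.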
# * hit, by the source's call; ? = inconclusive; · = no result given; [ ] = another dose, or the depositor's remark. Unless noted, calls follow the shape of the dose curve; as a rule, active = well fitted curve in the direction sought with a large enough effect; inconclusive = small, poorly fitted or top-dose-only effect, or another doubt; inactive = no such curve, though single readings can be large; an effect the other way counts as inactive or inconclusive. Unless noted, % is scaled to controls: 0 for no effect and ±100 for the full control effect.
SMILES,DT40 TDP1 no CPT,DT40 TDP1 CPT,ELG1 repair inh,HT1080NT lethal,IL1B secr inh,HT1080 IDH1KD tx
CCNc1nc(NC(C)C)nc(OCCNS(=O)(=O)c2cc(C)ccc2C)n1,?,-18%,21µM*,-1%,-4,0%
CC(C)(C)S(=O)N1Cc2cc(CO)ccc2[C@H]1CCO (stereo partly drawn),?,-22%,·,9%,45,10%
CC(C)c1ccc(NS(=O)(=O)c2ccc3nc(-c4ccccc4)[nH]c3c2)cc1,?,15µM*,·,·,·,·
O=C(CN1C(=O)S/C(=C\c2ccccc2)C1=O)NCCCn1ccnc1,-2%,?,8%,2%,-3,2%
Cc1ccccc1OCC(O)Cn1c2ccccc2c2ccccc21 (stereo not drawn),?,?,36%,?,-85*,?
COc1cc(C)ccc1S(=O)(=O)NC(=O)C1(C)CCN1C(=O)COc1ccc(Cl)cc1 (stereo not drawn),-4%,2%,·,15%,40,5%
O=C(/C=C/c1cccs1)Nc1ccc(N2CCOCC2)c(S(=O)(=O)Nc2cc(Cl)ccc2Cl)c1,23µM*,?,?,3%,-2,-6%
CC(OC(=O)c1ccccc1O)C(=O)Nc1cccc(Cl)c1 (stereo not drawn),13µM*,-2%,-10%,-2%,1,-9%
Cc1onc(-c2ccccc2Cl)c1C(=O)N1CCCCCC1,-22%,-2%,5%,15%,4,-8%
CCOC(=O)[C@]12CCCC=C1N(Cc1ccc(Cl)cc1Cl)C(=O)[C@H](CC(=O)NCc1ccc(C)o1)C2,?,?,·,?,-7,?
CCSc1ncc(Cl)c(C(=O)N(Cc2ccc(N(C)C)cc2)C2CCS(=O)(=O)C2)n1 (stereo not drawn),-21%,?,?,-5%,4,-5%
Cc1cccc2cc(CN(CC3CCCO3)C(=S)NCc3ccco3)c(=O)[nH]c12 (stereo not drawn),-30%,?,18µM*,-27%,-9,?
O=C(O)c1cc(-c2ccco2)[nH]n1,-2%,-15%,0%,8%,14,10%
N#CC1=C(N)SC(N)=C(C#N)C1c1cccc(O)c1,?,23µM*,13%,-13%,10,0%
CCOC(=O)CSC1=C(C#N)C(c2ccccc2OCC)C(C#N)C(=O)N1 (stereo not drawn),18µM*,15µM*,19%,?,4,-9%
Cc1ccc(NC(=O)c2cc(C)n(-c3ccccc3)c2C)cc1,?,?,?,?,-83*,?
CCCCOc1ccc(C(=O)C(CN2CCOCC2)c2ccccc2)cc1 (stereo not drawn),15µM*,13µM*,?,13µM*,-98*,16µM*
COc1ccc(S(=O)(=O)Nc2c(C)nn(C)c2C)cc1Br,?,-25%,-18%,-11%,13,-6%
Cc1nc2ccc(NC(=O)COc3ccccc3C)cc2s1,0%,-3%,20%,15%,-1,13%
O=C(NCCN1CCN(C(=O)c2c(F)cccc2F)CC1)C(=O)Nc1ccc(Cl)cc1,?,?,7.3µM*,6%,-7,-18%
COC(=O)C(NC(=O)c1ccccc1C(=O)O)c1ccc2ccccc2c1 (stereo not drawn),-6%,-8%,15%,2%,48,7%
CC1(C)Cc2c(sc3nc(SCC(=O)O)nc(N)c23)CO1,-8%,13%,6%,26%,11,17%
CC1(C(=O)NCc2ccc(F)c(F)c2)Cc2c(-c3ccccc3)ccnc2O1 (stereo not drawn),6.5µM*,10µM*,·,?,20,?
CCOC(=O)c1c(C)[nH]c(C(=O)N/N=C/c2cccc(OC)c2)c1C,15µM*,?,?,?,33,?
CN(Cc1ccccc1Br)C(=O)CN1C(=O)NC2(CCCCCC2)C1=O,-14%,?,3%,15%,6,2%
SMILES,DT40 TDP1 no CPT,DT40 TDP1 CPT,ELG1 repair inh,HT1080NT lethal,IL1B secr inh,HT1080 IDH1KD tx
CN(C)c1ccc(Nc2cc(Cl)ncn2)cc1,-13%,?,?,1%,8,7%
Cc1ccn2cc(-c3ccc(O)c(O)c3)nc2c1,9.2µM*,16µM*,?,-18%,48,-3%
Cc1cc(-c2ccccc2)nc(SCc2ccc(C(=O)O)cc2)n1,-10%,-24%,-1%,4%,26,4%
O=C(CN(c1ccccc1)S(=O)(=O)c1ccccc1)Nc1ccccc1C(=O)NCc1ccco1,16µM*,?,?,-2%,0,-5%
CC(C)c1nn2c(=O)cc(COC(=O)c3ccccc3NC(=O)c3cccc(Cl)c3)nc2s1,18µM*,16µM*,·,·,·,·
CCC(=O)Oc1ccc(C(=O)Nc2ccc3c(c2)OCO3)cc1,21µM*,?,?,?,-58*,?
COc1cc(CNCCN2CCOCC2)ccc1OCc1ccc(Cl)cc1,?,18µM*,?,?,?,?
COCCCNC(=O)CCc1c(C)nc2nc(-c3cc(OC)cc(OC)c3)nn2c1C,-5%,7%,·,·,·,·
COc1ccc(NC(=O)c2cccc3c(-c4cnn(C)c4)coc23)cc1,23µM*,?,·,-11%,?,-20%
COc1ccc([N+](=O)[O-])cc1NC(=S)NC(NC(=O)C(c1ccccc1)c1ccccc1)C(Cl)(Cl)Cl (stereo not drawn),?,?,-18%,?,-10,5.8µM*
COc1ccc(Cl)cc1Nc1ncnc2c1c(-c1ccccc1)cn2-c1ccccc1,-5%,-7%,·,·,·,·
O=C1C(N2CCOCC2)=Cc2cccc3cccc1c23,?,?,·,10%,-12,0%
Nc1ncnc2c1ncn2[C@@H]1O[C@H](C(=O)N2CCC[C@@H]2C(=O)OCc2ccccc2)[C@@H](O)[C@H]1O,?,?,·,14%,23,1%
C=CCC[C@@H](Cc1ccc(F)cc1)C(=O)OC[C@@H](Cc1ccccc1)NC(=O)[C@H](CC=C)CC(=O)NCCO,13µM*,9.2µM*,-29%,0%,-25,-1%
COCCNC(=O)C1CCCN(C(=O)c2nc3ccccc3s2)CC1 (stereo not drawn),-24%,-10%,·,12%,31,3%
CC(C)(C)n1nnnc1C(c1ccccc1)N1CCN(c2ccc(C(F)(F)F)cn2)CC1 (stereo not drawn),?,?,·,-9%,-17,-7%
Cc1cccc(C)c1OCC(O)CNC(C)C (stereo not drawn),-7%,-1%,?,-2%,11,-1%
